# Inconclusive results are not listed. Entries that show only a call come without a potency. A structure can be active in one record and inactive in another. A number with no mark means an inactive call. Active and inactive are the calls of the source. Unless noted, the call rests on the fitted dose curve; in most records, active means well fitted curve in the direction sought with a large enough effect in the repeat runs; inconclusive means weak or mixed curves; inactive means no such curve, though single readings can be large; an effect the other way counts as inactive or inconclusive.
# Key:
# [1] = qHTS assay to identify small molecule antagonists of the thyroid receptor (TR) signaling pathway - cell viability counter screen (AID 743064); further: nearly all actives have a fitted effect of over 50% in size
# Procedure, shortened: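 Viability of T3-stimulated (1 nM final) GH3.TRE-Luc cells is measured by CellTiter-Fluor fluorescence after 23.5 h compound exposure at 37 °C plus 30 min reagent incubation.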
# [2] = qHTS assay to identify small molecule antagonists of the thyroid receptor (TR) signaling pathway (AID 743065); further: nearly all actives have a fitted effect of over 55% in size; further: potency means the concentration at half of the fitted maximal effect; on activity, negative = inhibition: series mostly up to about 70 µM
# Procedure, shortened: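 GH3.TRE-Luc rat pituitary cells (two TREs driving luciferase) were dosed with compound, then stimulated with 1 nM T3 (final) for 23.5 h at 37 C. ONE-Glo luminescence was the read-out, with CellTiter-Fluor fluorescence as the cytotoxicity counter-screen.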
# [3] = tested on: thyroid hormone receptor (rat, GH3 cells); assay: qHTS assay to identify small molecule agonists of the thyroid receptor (TR) signaling pathway (AID 743066; calls by dose curve)
# [4] = qHTS assay to identify small molecule antagonists of the estrogen receptor alpha (ER-alpha) signaling pathway - cell viability counter screen (AID 743074; calls by dose curve;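 further: HEK293 cells carrying ER-alpha-UAS-bla reporter stimulated with 17beta-estradiol; nearly all actives have a fitted effect of over 45% in size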)
# [5] = target: Estrogen receptor (Homo sapiens) (UniProt P03372); assay: qHTS assay to identify small molecule agonists of the estrogen receptor alpha (ER-alpha) signaling pathway (AID 743075; calls by dose curve;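 further: HEK293 GripTite cells with ER-alpha and UAS-driven beta-lactamase reporter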)
# Estrogen receptor (Homo sapiens), sequence (P03372 whole entry, looked up): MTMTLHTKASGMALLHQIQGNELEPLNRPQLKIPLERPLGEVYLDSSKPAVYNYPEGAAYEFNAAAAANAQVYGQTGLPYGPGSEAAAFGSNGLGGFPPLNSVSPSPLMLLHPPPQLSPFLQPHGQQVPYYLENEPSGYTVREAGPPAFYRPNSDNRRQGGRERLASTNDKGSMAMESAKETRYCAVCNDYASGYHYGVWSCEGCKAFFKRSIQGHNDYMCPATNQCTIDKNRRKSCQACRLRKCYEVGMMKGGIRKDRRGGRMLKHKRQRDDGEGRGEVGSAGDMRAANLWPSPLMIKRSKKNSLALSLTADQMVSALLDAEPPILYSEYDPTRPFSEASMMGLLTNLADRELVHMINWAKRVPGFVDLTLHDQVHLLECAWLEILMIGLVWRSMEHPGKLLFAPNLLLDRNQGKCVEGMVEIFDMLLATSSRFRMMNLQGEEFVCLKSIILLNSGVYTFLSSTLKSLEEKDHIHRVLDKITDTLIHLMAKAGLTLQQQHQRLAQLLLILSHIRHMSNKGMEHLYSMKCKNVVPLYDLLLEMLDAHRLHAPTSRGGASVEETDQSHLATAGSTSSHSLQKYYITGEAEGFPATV
# [6] = target: Estrogen receptor (Homo sapiens) (UniProt P03372); assay: qHTS assay to identify small molecule agonists of the estrogen receptor alpha (ER-alpha) signaling pathway using the BG1 cell line (AID 743079); further: nearly all actives have a fitted effect of over 20% in size
# [7] = qHTS assay to identify small molecule antagonists of the estrogen receptor alpha (ER-alpha) signaling pathway using the BG1 cell line (AID 743080; calls by dose curve;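 further: BG1 cells stimulated with 17beta-estradiol alongside compound; series mostly up to about 70 µM; nearly all actives have a fitted effect of over 25% in size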)
# Procedure, shortened: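 Readout is ONE-Glo luminescence, taken 30 min at room temperature after reagent addition, preceded by a CellTiter-Fluor viability read; BG1-Luc-4E2 cells had received compound and 17beta-estradiol for 21.5 h at 37 C.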
# [8] = qHTS assay to identify small molecule antagonists of the estrogen receptor alpha (ER-alpha) signaling pathway using the BG1 cell line - cell viability counter screen (AID 743081);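 further: compound given together with 17beta-estradiol as the ER stimulus; series mostly up to about 70 µM; nearly all actives have a fitted effect of over 45% in size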
# Aromatase (Homo sapiens) = Aromatase (Homo sapiens) (UniProt P11511); assay: qHTS assay to identify aromatase inhibitors (AID 743083); further: series mostly up to about 70 µM; nearly all actives have a fitted effect of over 55% in size
# Aromatase (Homo sapiens), sequence (P11511 whole entry, looked up): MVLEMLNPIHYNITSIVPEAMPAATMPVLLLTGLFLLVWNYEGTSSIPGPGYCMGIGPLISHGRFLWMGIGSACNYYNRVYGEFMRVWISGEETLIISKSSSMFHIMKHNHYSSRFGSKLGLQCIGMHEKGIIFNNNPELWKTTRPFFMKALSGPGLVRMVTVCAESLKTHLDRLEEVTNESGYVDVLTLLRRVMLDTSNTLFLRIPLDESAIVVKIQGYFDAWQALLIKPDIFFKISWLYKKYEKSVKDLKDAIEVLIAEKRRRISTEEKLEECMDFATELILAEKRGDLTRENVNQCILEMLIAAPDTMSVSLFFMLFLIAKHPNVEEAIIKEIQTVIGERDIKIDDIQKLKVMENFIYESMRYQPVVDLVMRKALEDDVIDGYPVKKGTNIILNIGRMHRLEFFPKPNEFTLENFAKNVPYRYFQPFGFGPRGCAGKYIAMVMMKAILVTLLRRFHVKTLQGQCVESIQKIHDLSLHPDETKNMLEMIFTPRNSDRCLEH
# [9] = qHTS assay to identify aromatase inhibitors - cell viability counter screen (AID 743084);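 further: cells stimulated with testosterone during compound exposure; nearly all actives have a fitted effect of over 55% in size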
# [10] = target: Aryl hydrocarbon receptor (Homo sapiens) (UniProt P35869); assay: qHTS assay to identify small molecule that activate the aryl hydrocarbon receptor (AhR) signaling pathway (AID 743085);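 further: HG2L7.5c1 human HepG2 liver cells with stably integrated DRE-driven firefly reporter; series mostly up to about 70 µM; nearly all actives have a fitted effect of over 15% in size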
# Aryl hydrocarbon receptor (Homo sapiens), sequence (P35869 whole entry, looked up): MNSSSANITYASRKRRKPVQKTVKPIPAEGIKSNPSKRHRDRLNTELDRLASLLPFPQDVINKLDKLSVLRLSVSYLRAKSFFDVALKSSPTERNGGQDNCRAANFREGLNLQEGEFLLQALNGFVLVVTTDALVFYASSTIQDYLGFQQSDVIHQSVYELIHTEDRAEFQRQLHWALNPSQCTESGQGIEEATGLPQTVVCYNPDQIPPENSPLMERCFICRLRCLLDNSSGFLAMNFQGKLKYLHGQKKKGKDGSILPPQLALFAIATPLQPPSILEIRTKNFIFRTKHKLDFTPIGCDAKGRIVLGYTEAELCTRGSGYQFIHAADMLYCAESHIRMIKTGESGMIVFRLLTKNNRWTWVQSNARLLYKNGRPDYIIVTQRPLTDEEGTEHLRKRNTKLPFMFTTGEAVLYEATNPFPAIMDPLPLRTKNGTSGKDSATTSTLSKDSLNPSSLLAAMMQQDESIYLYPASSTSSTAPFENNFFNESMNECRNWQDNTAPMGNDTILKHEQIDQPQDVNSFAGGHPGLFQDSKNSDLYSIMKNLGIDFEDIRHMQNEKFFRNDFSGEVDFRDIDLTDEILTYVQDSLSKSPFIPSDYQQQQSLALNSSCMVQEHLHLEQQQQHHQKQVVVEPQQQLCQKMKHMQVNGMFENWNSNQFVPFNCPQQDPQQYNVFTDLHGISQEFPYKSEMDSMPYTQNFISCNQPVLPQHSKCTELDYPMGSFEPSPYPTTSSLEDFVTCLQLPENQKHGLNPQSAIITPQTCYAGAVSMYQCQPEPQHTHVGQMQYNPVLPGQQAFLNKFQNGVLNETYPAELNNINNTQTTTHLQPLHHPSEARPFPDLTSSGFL
# Procedure, shortened: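 A multiplexed format paired cell viability (CellTiter-Fluor fluorescence) with AhR-dependent luciferase output (ONE-Glo luminescence) in the same wells of HepG2 DRE-luc cells after 24 h compound exposure at 37C.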
# [11] = qHTS assay to identify small molecule that activate the aryl hydrocarbon receptor (AhR) signaling pathway - cell viability counter screen (AID 743086);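 further: HepG2 liver cells carrying the AhR DRE luciferase reporter; series mostly up to about 70 µM; nearly all actives have a fitted effect of over 45% in size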
# Procedure, shortened: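 HepG2-AhR-luc (HG2L7.5c1) cells, 4000/well, treated 24 h at 37 C with compound; viability measured as CellTiter-Fluor fluorescence after 30 min in the same wells as the luciferase read.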
# [12] = target: Peroxisome proliferator-activated receptor gamma (Homo sapiens) (UniProt P37231); assay: qHTS assay to identify small molecule agonists of the peroxisome proliferator-activated receptor gamma (PPARg) signaling pathway (AID 743094; active means well fitted activation curve with a large enough effect in the signal ratio in the repeat runs, not every such curve was filed as active; the % refers to the signal ratio)
# Peroxisome proliferator-activated receptor gamma (Homo sapiens), sequence (P37231 whole entry, looked up): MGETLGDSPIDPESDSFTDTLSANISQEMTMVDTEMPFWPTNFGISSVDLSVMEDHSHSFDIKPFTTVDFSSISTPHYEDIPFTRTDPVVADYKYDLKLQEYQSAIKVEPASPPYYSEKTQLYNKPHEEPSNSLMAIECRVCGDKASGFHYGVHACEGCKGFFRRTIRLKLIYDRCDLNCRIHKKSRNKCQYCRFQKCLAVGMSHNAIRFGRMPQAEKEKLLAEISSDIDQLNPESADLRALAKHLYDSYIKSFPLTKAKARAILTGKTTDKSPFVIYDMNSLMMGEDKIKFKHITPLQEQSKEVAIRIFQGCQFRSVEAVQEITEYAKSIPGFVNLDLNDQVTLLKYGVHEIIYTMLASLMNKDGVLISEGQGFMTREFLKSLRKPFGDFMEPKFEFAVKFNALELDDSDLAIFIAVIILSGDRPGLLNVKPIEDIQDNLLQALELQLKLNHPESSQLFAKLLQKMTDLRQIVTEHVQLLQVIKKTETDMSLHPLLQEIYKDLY
# Procedure, shortened: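 HEK293H PPARg-bla cells, 5 h settle at 37C/5% CO2; compound (DMSO) 17 h, 37C; B/G FRET substrate 1 h RT; fluorescence intensity read-out. qHTS format.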
# [13] = target: Peroxisome proliferator-activated receptor gamma (Homo sapiens) (UniProt P37231); assay: qHTS assay to identify small molecule antagonists of the peroxisome proliferator-activated receptor gamma (PPARg) signaling pathway (AID 743191; calls by dose curve; further: series mostly up to about 63 µM; nearly all actives have a fitted effect of over 30% in size)
# Procedure, shortened: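 GeneBLAzer PPARg UAS-bla HEK293H cells, 5 h post-plating, exposed to compounds 17 h at 37C. LiveBLAzer B/G FRET substrate added for 1 h at room temperature; beta-lactamase reporter read by fluorescence intensity.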
# [14] = qHTS assay to identify small molecule antagonists of the peroxisome proliferator-activated receptor gamma (PPARg) signaling pathway - cell viability counter screen (AID 743194); further: nearly all actives have a fitted effect of over 55% in size
# Procedure, shortened: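 Cytotoxicity counter screen in PPARg-bla HEK293H cells, same wells as reporter assay. Compounds plus 50 nM rosiglitazone (final) for 17 h at 37 C, then viability read by CellTiter-Glo luminescence.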
# [15] = qHTS assay for small molecule agonists of the antioxidant response element (ARE) signaling pathway (AID 743202; active means well fitted activation curve with a large enough effect in the signal ratio in the repeat runs, not every such curve was filed as active; the % refers to the signal ratio)
# Procedure, shortened: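 HepG2 ARE-bla reporter line, 2,000 cells/well; 5 h preincubation 37 C/5% CO2; compound (DMSO) 16 h 37 C; B/G FRET substrate 2 h RT; fluorescence intensity.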
# [16] = qHTS assay for small molecule agonists of the antioxidant response element (ARE) signaling pathway - cell viability counter screen (AID 743203; calls by dose curve; further: nearly all actives have a fitted effect of over 55% in size)
# Procedure, shortened: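 Luminescence read-out (CellTiter-Glo, 30 min at room temperature) measured cell viability in the same wells as the ARE beta-lactamase reporter. HepG2 ARE-bla cells were treated with compounds for 16 hrs at 37C/5% CO2.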
# [17] = qHTS assay for small molecule activators of the heat shock response signaling pathway - cell viability counter screen (AID 743209); further: nearly all actives have a fitted effect of over 50% in size
# Procedure, shortened: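 HSE-bla HeLa; 1500 cells/well; overnight 37 C, 5% CO2; compound 5 h 37 C; LiveBLAzer B/G substrate 2.5 h RT; CellTiter-Glo 30 min RT; luminescence.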
# [18] = qHTS assay for small molecule activators of the heat shock response signaling pathway (AID 743210; active means well fitted activation curve with a large enough effect in the signal ratio in the repeat runs, with a control signal flat, not every such curve was filed as active; the % refers to the signal ratio;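 further: HeLa cells with beta-lactamase reporter driven by heat shock elements; series mostly up to about 63 µM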)
# Procedure, shortened: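 Beta-lactamase reporter read-out: FRET substrate fluorescence after 2.5 h at RT, following 5 h compound treatment at 37 C of HeLa cells carrying HSE-driven bla reporter; quantitative HTS format.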
# [19] = target: Estrogen receptor (Homo sapiens) (UniProt P03372); assay: qHTS assay to identify small molecule antagonists of the estrogen receptor alpha (ER-alpha) signaling pathway (AID 743069; active means well fitted curve in the direction sought with a large enough effect in the signal ratio in the repeat runs, not every such curve was filed as active; the % refers to the signal ratio)
# Procedure, shortened: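 Beta-lactamase FRET fluorescence is read after 2 hr at room temperature with LiveBLAzer B/G substrate. Before that, ER-alpha-bla HEK293 cells sit 4 hr after plating, then receive compound plus 17beta-estradiol and incubate 18 hr at 37C.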
smiles,measurement,setting,value
CC(C)c1ccc(S(=O)(=O)O)cc1,Potency,[1],inactive
same,Potency,[2],inactive
same,Potency,[3],inactive
same,outcome,[4],inactive
same,Potency,[5],inactive
same,Potency,[6],inactive
same,Potency,[7],inactive
same,Potency,[8],inactive
same,Potency,Aromatase (Homo sapiens),inactive
same,Potency,[9],inactive
same,Potency,[10],inactive
same,outcome,[11],inactive
same,outcome,[12],inactive
same,outcome,[13],inactive
same,outcome,[14],inactive
same,Potency,[15],inactive
same,outcome,[16],inactive
same,outcome,[17],inactive
same,Potency,[18],inactive
CN(C)CCCN,Potency,[1],inactive
same,Potency,[2],inactive
same,Potency,[3],inactive
same,Potency,[19],inactive
same,outcome,[4],inactive
same,Potency,[5],inactive
same,Potency,[6],inactive
same,Potency,[7],inactive
same,Potency,[8],inactive
same,Potency,Aromatase (Homo sapiens),inactive
same,Potency,[9],inactive
same,Potency,[10],inactive
same,outcome,[11],inactive
same,outcome,[12],inactive
same,outcome,[14],inactive
same,Potency,[15],inactive
same,outcome,[16],inactive
same,outcome,[17],inactive
same,Potency,[18],inactive
O=C(OCCOCCOC(=O)c1ccccc1)c1ccccc1,Potency,[1],inactive
same,Potency,[2],inactive
same,Potency,[3],inactive
same,outcome,[4],inactive
same,Potency,[5],inactive
same,Potency,[6],inactive
same,Potency,[7],inactive
same,Potency,[8],inactive
same,Potency,Aromatase (Homo sapiens),inactive
same,Potency,[9],inactive
same,Potency,[10],inactive
same,outcome,[11],inactive
same,outcome,[12],inactive
same,outcome,[13],inactive
same,outcome,[14],inactive
same,Potency,[15],inactive
same,outcome,[16],inactive
same,outcome,[17],inactive
same,Potency,[18],inactive
COc1ccc(Nc2ccccc2)c(C)c1,Potency,[1],inactive
same,Potency,[2],inactive
same,Potency,[3],inactive
same,outcome,[4],inactive
same,Potency,[5],inactive
same,Potency,[6],inactive
same,Potency,[7],inactive
same,Potency,[8],inactive
same,Potency,Aromatase (Homo sapiens),inactive
same,Potency,[9],inactive
same,Potency,[10],inactive
same,outcome,[11],inactive
same,outcome,[12],inactive
same,outcome,[13],inactive
same,outcome,[14],inactive
same,Potency,[15],inactive
same,outcome,[16],inactive
same,outcome,[17],inactive
same,Potency,[18],inactive
CCCCN(CCCC)CCCC,Potency,[1],inactive
same,Potency,[2],inactive
same,Potency,[3],inactive
same,Potency,[19],inactive
same,outcome,[4],inactive
same,Potency,[5],inactive
same,Potency,[6],inactive
same,Potency,[7],inactive
same,Potency,[8],inactive
same,Potency,Aromatase (Homo sapiens),inactive
same,Potency,[9],inactive
same,Potency,[10],inactive
same,outcome,[11],inactive
same,outcome,[14],inactive
same,Potency,[15],inactive
same,outcome,[16],inactive
same,outcome,[17],inactive
same,Potency,[18],inactive
O=S(=O)(O)c1ccc2ccccc2c1,Potency,[1],inactive
same,Potency,[2],inactive
same,Potency,[3],inactive
same,Potency,[19],inactive
same,outcome,[4],inactive
same,Potency,[5],inactive
same,Potency,[6],inactive
same,Potency,[7],inactive
same,Potency,[8],inactive
same,Potency,Aromatase (Homo sapiens),inactive
same,Potency,[9],inactive
same,outcome,[11],inactive
same,outcome,[12],inactive
same,outcome,[13],inactive
same,outcome,[14],inactive
same,Potency,[15],inactive
same,outcome,[16],inactive
same,outcome,[17],inactive
same,Potency,[18],inactive
CCN(CC)CCCC(C)Nc1ccnc2cc(Cl)ccc12 (stereo not drawn),"activity change, negative = cytotoxic",[1],-23.7% [at 8.44 µM]
same,Potency,[2],26.6 µM (active)
same,"activity, negative = inhibition",[2],-19.4% [at 8.44 µM]
same,Potency,[3],inactive
same,outcome,[4],inactive
same,Potency,[5],inactive
same,Potency,[6],inactive
same,Potency,[7],inactive
same,Potency,[8],inactive
same,Potency,Aromatase (Homo sapiens),inactive
same,Potency,[9],inactive
same,Potency,[10],inactive
same,outcome,[11],inactive
same,outcome,[12],inactive
same,outcome,[13],inactive
same,outcome,[14],inactive
same,activation,[15],-11.9% [at 8.36 µM]
same,"viability change, negative = cytotoxic",[16],-7.65% [at 8.36 µM]
same,outcome,[17],inactive
same,Potency,[18],inactive
